From the supplement of paper PMC13380429

system: Vero E6 infected with SARS-CoV-2; test: morphology score (similarity to uninfected cells); higher = more like uninfected cells; settings: 24 h

Structure (SMILES)	morphology score
N#Cc1ccc2[nH]cc(CCCCN3CCN(c4ccc5oc(C(N)=O)cc5c4)CC3)c2c1 [vilazodone] (0.833333 µM)	0.0471
CN(C)CCCN1c2ccccc2CCc2ccccc21 [imipramine] (10 µM)	-0.0385
CCC(c1ccccc1)c1c(O)c2ccccc2oc1=O (stereo unspecified) [phenprocoumon] (10 µM)	0.0901
C=C[C@@H]1C[C@]1(NC(=O)[C@@H]1C[C@@H](Oc2ncc(OC)c3ccc(Cl)cc23)CN1C(=O)[C@@H](NC(=O)OC(C)(C)C)C(C)(C)C)C(=O)NS(=O)(=O)C1CC1 [asunaprevir] (10 µM)	0.192
Cc1cnc(C(=O)N[C@H]2CCCCC/C=C\[C@@H]3C[C@@]3(C(=O)NS(=O)(=O)C3CC3)NC(=O)[C@@H]3C[C@@H](Oc4nc5ccccc5c5ccccc45)CN3C2=O)cn1 [paritaprevir] (10 µM)	0.303
c1ccc2c(c1)[I+]c1ccccc1-2 [diphenyleneiodonium] (0.833333 µM)	0.143
CCC(C/C=C/c1ccccc1)(c1ccccc1)N(C)CC1CC1 (stereo unspecified) [igmesine] (10 µM)	0.316
Cn1c(CNc2ccc(C(=N)N)cc2)nc2cc(C(=O)N(CCC(=O)O)c3ccccn3)ccc21 [dabigatran] (10 µM)	0.269
Cn1c(-c2ccccc2)nnc1S(C)(=O)=O (10 µM)	0.268
C#Cc1cccc2c1c(C(=O)c1ccc(Cn3c(C)nc4cnccc43)c(F)c1)cn2C(=O)N(C)C (10 µM)	0.159
Cc1cc(O)c(C(C)C)cc1Cl [chlorothymol] (10 µM)	-0.0977
